Inconclusive results are not listed. Active and inactive are the calls of the source. Calls follow the shape of the dose curve; as a rule, active = well fitted inhibition curve with a large enough effect; inconclusive = small, poorly fitted or top-dose-only effect, or effect the other way; inactive = flat fitted curve, though single readings scatter.
biological target: Lysosomal acid glucosylceramidase (Homo sapiens) (UniProt P04062); experiment: qHTS Assay for Inhibitors and Activators of N370S glucocerebrosidase as a Potential Chaperone Treatment of Gaucher Disease: Activity in Non-Mutant Spleen Homogenate; conditions: human spleen homogenate GC, 4MU-glucoside fluorescence; series mostly up to 57.5 µM
Sequence (P04062 whole entry, looked up): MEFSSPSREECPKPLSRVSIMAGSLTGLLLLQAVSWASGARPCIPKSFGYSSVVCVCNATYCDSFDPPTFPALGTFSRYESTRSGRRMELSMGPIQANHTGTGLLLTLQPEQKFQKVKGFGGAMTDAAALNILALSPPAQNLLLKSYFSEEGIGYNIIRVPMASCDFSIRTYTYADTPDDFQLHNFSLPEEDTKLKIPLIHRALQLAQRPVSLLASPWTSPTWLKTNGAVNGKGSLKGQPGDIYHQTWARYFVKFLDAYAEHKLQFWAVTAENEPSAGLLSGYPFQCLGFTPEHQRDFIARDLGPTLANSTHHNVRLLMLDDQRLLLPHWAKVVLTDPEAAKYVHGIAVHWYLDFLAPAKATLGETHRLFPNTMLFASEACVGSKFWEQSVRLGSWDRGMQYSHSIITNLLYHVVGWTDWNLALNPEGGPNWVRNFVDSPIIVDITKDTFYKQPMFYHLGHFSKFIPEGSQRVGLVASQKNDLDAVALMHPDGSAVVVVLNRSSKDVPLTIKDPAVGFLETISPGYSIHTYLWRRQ
Description: NIH Chemical Genomics Center [NCGC] NIH Molecular Libraries Probe Production Centers Network [MLPCN] MLPCN Grant: MH086442-01 Assay Submitter (PI): Wei Zheng Glucocerebrosidase (GC) catalyzes the hydrolysis of beta-glucocerebroside to glucose and ceramide in lysosomes. Mutations in the glucocerebrosidase gene result in Gaucher disease, an autosomal recessive lysosomal storage disorder. Many of the mutations encountered in patients with Gaucher disease are missense alterations that may cause misfolding, decreased stability and/or mistrafficking of this lysosomal protein. […] These inhibitors include iminosugar analogs and three non-iminosugar inhibitors identified from a previous HTS of 62,000 compounds with the wild type recombinant enzyme. However, the enhancement of enzyme activity by the chaperone action of an enzyme inhibitor must be balanced against the direct inhibition of the enzyme. An enzyme activator could also function as a chaperone by binding to the enzyme and helping to correct its misfolding and mistrafficking. While activators for GC have not yet been identified, they may have better therapeutic potential than inhibitors. Therefore the discovery and development of chemical activators may provide a new strategy for the chaperone therapy. We have optimized a new assay using N370S mutant GC derived from the spleen of a Gaucher patient. […] In addition, the MLPCN compound library has expanded, which increases the chance of finding new and better probes. This confirmation assay tests for compound activity in spleen homogenate containing wildtype enzyme.
NCGC Assay Protocol Summary: This is a fluorogenic enzyme assay with 4-methylumbelliferyl-beta-D-glucopyranoside as the substrate and wildtype glucocerebrosidase from human spleen homogenate as the enzyme preparation. Upon the hydrolysis of this fluorogenic substrate, the resulting product, […] which can be detected by a standard fluorescence plate reader. Data were normalized to the controls for basal activity (without enzyme) and 100% activity (with enzyme). The AC50 values were determined from concentration-response data modeled with the standard Hill equation. Assay buffer: 50 mM citric acid (titrated with potassium phosphate to pH 5.0), 100 mM potassium chloride, 10 mM sodium chloride, 1 mM magnesium chloride, 0.01% Tween-20. 1536-well assay protocol: (1) Add 2 ul/well of spleen homogenate (27 ug final) (2) Add 23 nL compounds in DMSO solution. The final titration was 0.5 nM to 58 uM. (3) Add 2 ul of substrate (1 mM final) (4) Incubate at 37C for 40 min. (5) Add 2 ul stop solution (1M NaOH and 1M Glycine mixture, pH 10) (6) Detect the assay plate in a ViewLux plate reader (PerkinElmer) with Ex=365 nm and Em=440nm. Keywords: Glucocerebrosidase, beta-glucosidase, Gaucher Disease, pharmacological chaperone, chaperone therapy, high throughput screening, glucocerebrosidase inhibitor, MLSMR, MLSCN, NIH Roadmap, qHTS and NCGC

Row | SMILES | Potency
1 | CC(C)C(C)NC(=O)CSc1nc2scc(-c3ccco3)c2c(=O)n1-c1ccccc1 (stereo not given) | inactive
2 | O=S(=O)(c1ccc(Cl)cc1)N1CCN(c2nc(-c3cccs3)nc3ccccc23)CC1 | 1 µM (active)
3 | O=S(=O)(c1ccc2ccccc2c1)N1CCN(c2nc(-c3cccs3)nc3ccccc23)CC1 | 0.282 µM (active)
4 | O=S(=O)(c1ccccc1C(F)(F)F)N1CCN(c2nc(-c3cccs3)nc3ccccc23)CC1 | 0.398 µM (active)
5 | S=C(NCCCc1cnc[nH]1)NCCCN(Cc1ccc(Cl)c(Cl)c1)c1ccc(Br)cn1 | 0.355 µM (active)
6 | CC(C)(C)C(=O)OCCNc1nc(-c2ccccc2)nc2ccccc12 | 2.24 µM (active)
7 | N#Cc1ccc(S(=O)(=O)N2CCN(c3nc(-c4cccs4)nc4ccccc34)CC2)cc1 | 2.51 µM (active)
8 | Cc1cc(C)cc(N(CC(=O)NC2CCCCCC2)S(=O)(=O)c2c(C)[nH]c(=O)[nH]c2=O)c1 | 0.562 µM (active)
9 | NS(=O)(=O)c1ccc(S(=O)(=O)N2CCN(c3nc(-c4cccs4)nc4ccccc34)CC2)cc1 | 5.01 µM (active)
10 | O=S(=O)(c1ccc2c(c1)OCCO2)N1CCN(c2nc(-c3cccs3)nc3ccccc23)CC1 | 0.447 µM (active)

From PubChem BioAssay AID2592 (National Center for Advancing Translational Sciences (NCATS), 2010)
